The values that follow come from PubChem BioAssay AID1851 (National Center for Advancing Translational Sciences (NCATS), 2009).

In all, about 16,000 compounds went through this assay and about 4,000 (25%) were called active. Not shown: some 26% with an inconclusive outcome. Calls come from the whole dose curve; as a rule, active = well fitted curve in the direction sought with a large enough effect; inconclusive = small, poorly fitted or top-dose-only effect, or effect the other way; inactive = no such curve, though single readings can be large or run the other way. A selection follows.
% is set by controls: 0 for no effect and ±100 for the full control effect.

The target in the test is Cytochrome P450 2C9 (Homo sapiens) (UniProt P11712). Put plainly: Cytochrome panel assay with activity outcomes. As to conditions: recombinant CYP, pro-luciferin dealkylation, luminescence, p450-cyp2c9; series mostly up to 57.1 µM; activity, negative = inhibition: at the top concentration.
Chain of Cytochrome P450 2C9 (Homo sapiens) (P11712 whole entry, looked up): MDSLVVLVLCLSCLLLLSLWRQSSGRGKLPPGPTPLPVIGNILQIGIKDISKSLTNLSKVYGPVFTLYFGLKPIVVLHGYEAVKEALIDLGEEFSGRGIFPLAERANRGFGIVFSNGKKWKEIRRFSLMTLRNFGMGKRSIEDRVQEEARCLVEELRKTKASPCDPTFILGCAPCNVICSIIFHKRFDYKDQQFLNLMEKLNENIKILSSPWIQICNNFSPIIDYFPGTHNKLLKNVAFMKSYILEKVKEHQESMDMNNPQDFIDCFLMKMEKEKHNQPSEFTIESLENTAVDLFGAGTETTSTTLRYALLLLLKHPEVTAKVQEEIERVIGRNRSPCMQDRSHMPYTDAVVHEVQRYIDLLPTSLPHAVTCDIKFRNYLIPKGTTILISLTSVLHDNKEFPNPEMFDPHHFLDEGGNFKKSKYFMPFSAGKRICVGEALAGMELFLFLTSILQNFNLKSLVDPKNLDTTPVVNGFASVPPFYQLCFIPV
For `CSc1nsc(SCc2ccc(Cl)cc2)n1`, the AC50 (in general, the concentration at which the activity in the assay is half-maximal) is 0.355 µM (active).
Same read-out and setting: for `NC(=S)Nc1ccc(Oc2ccc(NC(N)=S)cc2)cc1` the value was 7.08 µM (active).
`Cn1c(SCc2nc3ccccc3n2CCO)nc2ccccc21`: the “activity, negative = inhibition” value is -20.4% (inactive).
On to `COn1c(SCc2ccc(C)cc2C)nc2ccccc2c1=O`, for which the concentration at half-maximal activity (AC50) was 0.282 µM (active).
Regarding `Cc1ccccc1-c1cc(C(=O)n2cccn2)c2cc(Cl)ccc2n1`, the AC50 is 5.01 µM (active).
For the compound `O=C1NC(c2ccccc2)=NC1(NS(=O)(=O)c1ccccc1)C(F)(F)F` (stereo not drawn), the “activity, negative = inhibition” value was -1.05% (inactive).
As for `CCOc1cc(CN2CCN(c3ccc(C(C)=O)cc3)CC2)ccc1OC`, the “activity, negative = inhibition” value is -29% (inactive).
On the same count and under the same terms, for `Cc1cccc(CNc2ccnc(-c3ccc(C(=O)N(C)C)cc3)n2)c1` the value was -11.3% [at 2.29 µM] (inactive).
With `c1cncc(-c2nccc(NCc3cccs3)n2)c1`, the AC50 is 0.398 µM (active).
The same measure, in the same setting: for `O=S(=O)(NCc1cn2ccsc2n1)c1ccc(Oc2ccccc2)cc1` the value was 7.08 µM (active).
The same measure, in the same setting: for `NS(=O)(=O)c1cc2c(cc1C(F)(F)F)N[C@H](Cc1ccccc1)NS2(=O)=O` the value was “inactive”.
As to `Cc1cc(C)n(-c2nnc(C)n2/N=C/c2ccccc2OCc2ccccc2Cl)n1`, the AC50 is 8.91 µM (active).
As for `O=C(Nc1cccc(F)c1)N1CCC2(CC1)CCN(C(=O)c1cnccn1)CC2`, the “activity, negative = inhibition” value was -5.81% (inactive).
As to `CCOC(=O)c1cnn(-c2nc(-c3cccc(F)c3)cs2)c1C(F)(F)F`, the AC50 is 2.24 µM (active).
As for `COc1ccccc1CCn1c(=O)c(CCc2ccccc2)nc2cncnc21`, the AC50 was 7.94 µM (active).
As for `COc1ccccc1C1(CC(=O)Nc2nccs2)CCOC(C(C)C)C1` (stereo not drawn), the concentration at half-maximal activity (AC50) is 10 µM (active).
Take `Nc1nc(Cl)nc2c1ncn2[C@@H]1O[C@@H](CO)[C@@H](O)[C@H]1O`: the “activity, negative = inhibition” value was -24.4% (inactive).
Regarding `Cc1ccc(C)c(NC(=O)C2CC3c4ccccc4C2c2ccccc23)c1` (stereo not drawn), the AC50 was 5.01 µM (active).
For the compound `NC(N)=NC(N)=Nc1ccc(S(N)(=O)=O)cc1`, the activity, negative = inhibition is -4.01% [at 11.4 µM] (inactive).
On to `C(=C\c1nnc(-c2cccs2)o1)/c1ccccc1`, for which the AC50 was 14.1 µM (active).
For the compound `CS(=O)(=O)Nc1cccc(-c2ccc3ncnc(NCCN4CCOCC4)c3c2)c1`, the activity, negative = inhibition is 19% [at 2.29 µM] (inactive).
Turning to `O=C(c1ccncc1)N1CCC[C@@]2(CCN(c3ccccc3)C2)C1`, the AC50 result is “inactive”.
Still for that read-out and setting: to `CC1=C/C(=C(/c2ccc(O)c(C)c2)c2ccccc2C(=O)O)C=CC1=O` belongs 0.01 µM (active).
Consider `CC(C)CCNC1=NCCCCC1`, for which the “activity, negative = inhibition” value was 3.84% (inactive).
As to `COc1ccccc1-c1nccc(NCc2cccc(C)c2)n1`, the activity, negative = inhibition is -8.67% [at 2.29 µM] (inactive).
As to `COc1cccc(OC)c1C(=O)NC(=S)N1CCN(c2ccc(C(F)(F)F)cc2[N+](=O)[O-])CC1`, the AC50 is 0.355 µM (active).
As for `CN(C)Cc1ccccc1-c1ccc2ncnc(N(C)Cc3ccco3)c2c1`, the “activity, negative = inhibition” value was -5.32% [at 2.29 µM] (inactive).
`COc1ccc(CCC(C)NC2C3CC4CC(C3)CC2C4)cc1` (stereo not drawn): the “activity, negative = inhibition” value is -9.44% (inactive).
With `N#CCCn1c(=O)cnc2cnc(N3CCOCC3)nc21`, the “activity, negative = inhibition” value is 22.8% (inactive).
`COc1ccc(CNC(=O)c2cnc(C)cn2)cc1`: the AC50 was 35.5 µM (active).
Same read-out and setting: for `COc1ccc(N2CC(C(=O)Nc3cc(C)on3)CC2=O)cc1` (stereo not drawn) the value was 14.1 µM (active); for `CN(CC(=O)Nc1ccc(F)c(F)c1)S(=O)(=O)c1cccc2nsnc12`, 0.355 µM (active).
As to `CN[C@H](CC(=O)O)C(=O)O`, the “activity, negative = inhibition” value is 11.3% (inactive).
For the compound `CCCCSc1nnc(-c2ccc(C)cc2)n1C`, the “activity, negative = inhibition” value is 14.8% (inactive).
Still for that read-out and setting: to `CCc1cc2cc(C)c(C)cc2nc1SCC(=O)NNC(=O)c1ccco1` belongs 2.57% (inactive).
With `Cc1sc(NC(=O)C(C)C)c(C(=O)Nc2ccccc2)c1C`, the half-maximal activity concentration (AC50) was 12.6 µM (active).
Same read-out and setting: to `Cc1cc([N+](=O)[O-])ccc1-c1ccc(C2Nc3ccccc3C(=O)N2O)o1` (stereo not drawn) belongs 2.82 µM (active); to `Cc1cccc2c(SCC(=O)NCC3CCCO3)nc(-c3ccc(F)cc3)nc12` (stereo not drawn), 3.98 µM (active).
Take `O=C(Nc1ccc(S(=O)(=O)N2CCOCC2)cc1)c1ccc(CN2CCc3ccccc3C2)cc1`: the AC50 is 8.91 µM (active).
As for `CN(C)c1ncc2nc(-c3ccc(Cl)cc3)c(=O)n(C[C@H]3CCCO3)c2n1`, the “activity, negative = inhibition” value was 14.6% (inactive).
Same read-out and setting: for `O=C(c1ccco1)N1CCC[C@@]2(CCN(Cc3ccccc3)C2)C1` the value was 2.14% (inactive).
Take `COc1ccc(-c2ccc(N)[n+](CCCC(=O)O)n2)cc1`: the AC50 entry was “inactive”.
On the same count and under the same terms, for `COc1ccc2nc3oc(C(=O)NCc4cccs4)cc3cc2c1` the value was “inactive”.
As for `Nc1nc(N)c2nn(-c3ccc(C(=O)O)cc3)nc2n1`, the activity, negative = inhibition is 7.68% [at 11.4 µM] (inactive).
In the case of `Cc1ccc(OCC(=O)Nc2ccc(S(=O)(=O)Nc3onc(C)c3C)cc2)cc1`, the AC50 is 17.8 µM (active).
Regarding `C/C(=N\O)c1cccc[n+]1Cc1ccccc1`, the activity, negative = inhibition is -0.751% [at 11.4 µM] (inactive).
As for `O=C(Nc1ccccc1)N1CC[C@@]2(CCCN(C(=O)c3cnccn3)C2)C1`, the “activity, negative = inhibition” value was 1.31% (inactive).
Turning to `O=C1c2ccccc2C2=Nc3ccccc3SC(c3ccccc3F)C12` (stereo not drawn), the AC50 is 0.0891 µM (active).
Take `Cc1ccccc1NC(=S)NN1CCN(C)CC1`: the “activity, negative = inhibition” value is -10.3% (inactive).
On the same count and under the same terms, for `N#C/C(=C\c1ccc(O)c(O)c1)C(=O)c1ccc(O)c(O)c1` the value was 11.7% (inactive).
With `COc1cccc([C@H](O)Cn2cc(-c3ccc(CON=C(C)C)cc3)nn2)c1`, the activity, negative = inhibition is -13.3% [at 11.4 µM] (inactive).
Same read-out and setting: for `COc1cccc(Cn2c(=O)c(-c3cccc(C#N)c3)nc3cnc(N4CCN(C)CC4)nc32)c1` the value was -3.2% (inactive); for `Cc1cc(Cl)ccc1OCC(=O)Nc1nc(N)nc(N)n1`, 23.6% [at 11.4 µM] (inactive).
With `Cc1cccc(CNc2nc(-c3ccoc3)nc3ccccc23)c1`, the activity, negative = inhibition was -6.69% [at 2.29 µM] (inactive).
For `CCC(C)NS(=O)(=O)c1ccc(NC(=O)CCC2CCCCC2)cc1` (stereo not drawn), the “activity, negative = inhibition” value was -16.8% (inactive).
Still for that read-out and setting: to `NOCC(=O)O` belongs -0.0818% (inactive).
On to `Cc1ccc(S(=O)(=O)c2c(C)nn(C(C)(C)C)c2OC(=O)c2cccs2)cc1`, for which the AC50 is 3.16 µM (active).
On to `Cc1cnc(C(=O)OCC(=O)NC(C)C)cn1`, for which the “activity, negative = inhibition” value was 0.966% (inactive).
In the case of `COC(=O)C(NC(=O)c1ccc(Cl)cc1)(Nc1nc(C)cs1)C(F)(F)F` (stereo not drawn), the AC50 is 8.91 µM (active).
Consider `O=C(N/N=C/c1ccc2cccc(OCc3ccccc3)c2n1)c1ccc(Br)cc1`, for which the AC50 was 3.55 µM (active).
Same read-out and setting: for `O=C(c1cccc(F)c1)N1CCC2(CCN(Cc3nccs3)CC2)CC1` the value was 15.8 µM (active).
`C=CC1=C[C@@H](O)C2OC2C12OCCCO2` (stereo partly drawn): the “activity, negative = inhibition” value was 12.2% [at 11.4 µM] (inactive).
For `CC(=O)N1CCC2(CCCN(c3ccccc3)C2)CC1`, the “activity, negative = inhibition” value was -26% (inactive).
On the same count and under the same terms, for `Cc1cc(C)n(-c2nc3c(c(=O)[nH]c(=O)n3C)n2CC(C)C)n1` the value was -2.02% (inactive).
In the case of `O=c1c2cnn(-c3ccccc3)c2nnn1/N=C/c1cccnc1`, the “activity, negative = inhibition” value was 11.6% (inactive).
On to `COc1ccc2c(c1)C(=NN)c1cc(OC)ccc1-2`, for which the AC50 is 3.55 µM (active).
`CCOc1ccc(N(C(C)C(=O)NC(C)CC)S(C)(=O)=O)cc1` (stereo not drawn): the concentration at half-maximal activity (AC50) was 5.62 µM (active).
For the compound `CCn1c(SCC(=O)Nc2sc3c(c2C#N)CCC(C(C)(C)C)C3)nnc1-c1ccco1` (stereo not drawn), the AC50 was 8.91 µM (active).
Take `CC(C)COP(=O)(OCC(C)C)C(O)c1ccccc1F` (stereo not drawn): the “activity, negative = inhibition” value was -25% (inactive).
Turning to `O=C(Nc1ccccc1)N1CCC2(CC1)CCN(C(=O)c1cnccn1)CC2`, the “activity, negative = inhibition” value is 12.7% (inactive).
As to `NC(N)=NC(N)=Nc1ccc(S(=O)(=O)O)cc1`, the activity, negative = inhibition was 21.1% [at 11.4 µM] (inactive).
As for `O=S1(=O)CCN(c2ccccc2CC(c2c[nH]c3ccccc23)c2c[nH]c3ccccc23)CC1`, the AC50 is 3.16 µM (active).
Regarding `O=C(COc1ccc(Cl)cc1)NCCC1=CCCCC1`, the AC50 is 3.98 µM (active).
For `Cc1nnc(-c2cccc(Br)c2)c2cn(-c3ccccc3Cl)nc12`, the AC50 was 2.82 µM (active).
Regarding `Clc1ccc2c(c1)C1=C(C(c3ccncc3)O2)C(c2ccc(Br)cc2)n2ncnc2N1` (stereo not drawn), the AC50 was 1.41 µM (active).
Turning to `CC1(C)[C@@H]2CC[C@]1(C)[C@@H](OC(=O)/C=C\c1ccccc1)C2`, the activity, negative = inhibition was -14.1% [at 11.4 µM] (inactive).
As to `COc1ccc(C(=O)NC(C)c2cc(OC)c(OC)cc2Br)cc1` (stereo not drawn), the AC50 was 12.6 µM (active).
In the case of `Clc1cccc(Cl)c1CSc1nnc(/C=C/c2ccccc2)o1`, the “activity, negative = inhibition” value is -33% (inactive).
For `CS(=O)(=O)N1CCN(c2ccc(C(=O)NC3C4CC5CC(C4)CC3C5)cc2[N+](=O)[O-])CC1` (stereo not drawn), the AC50 is 12.6 µM (active).
For the compound `CC1(C)CC(=O)C/C(=N/NC(=O)CCCOc2ccc(Cl)cc2Cl)C1`, the “activity, negative = inhibition” value is 17.7% (inactive).
Take `O=C1N=C(N2CCOCC2)S/C1=C/c1cccs1`: the “activity, negative = inhibition” value was 11.2% (inactive).
The same measure, in the same setting: to `Cc1ccc(CCN2CC(C(=O)NCCN3CCOCC3)CC2=O)cc1` (stereo not drawn) belongs -10.2% (inactive); to `CN(C)CC[C@H](c1ccc(Cl)cc1)c1ccccn1`, 17.3% (inactive).
Consider `O=C(CSc1n[nH]c(-c2ccccc2O)n1)N1CCCc2ccccc21`, for which the AC50 is 1.12 µM (active).
With `COc1cc(/C=C/C(=O)Nc2ccccc2C(F)(F)F)cc(OC)c1OC`, the “activity, negative = inhibition” value was -26.9% (inactive).
On the same count and under the same terms, to `COc1ccccc1CN1CC2(CCN(C(=O)c3cnccn3)CC2)C1` belongs 9.97% (inactive).
Consider `COc1ccc2c(c1)c(CC(=O)O)c(C)n2C(=O)c1ccc(Cl)cc1`, for which the “activity, negative = inhibition” value was 6.09% (inactive).
Consider `COc1cc2c(cc1C(F)(F)F)N(C(=O)Nc1cc(F)cc(-c3cccnc3)c1)CC2`, for which the AC50 is 0.794 µM (active).
Regarding `N#Cc1c(-c2ccccc2)no[n+]1[O-]`, the “activity, negative = inhibition” value was 4.32% (inactive).
As for `COc1ccc([C@@H]2CC(=O)c3c(O)cc(O)cc3O2)cc1O`, the AC50 was 10 µM (active).
With `CS(=O)(=O)Nc1ccc(S(=O)(=O)N2CCOCC2)cc1`, the “activity, negative = inhibition” value is -26.6% (inactive).
Still for that read-out and setting: to `C/C(=N\NC(=O)c1cccc(Cl)c1)c1cccc(NC(=O)C(C)C)c1` belongs -1.8% (inactive).
Turning to `CCOc1ccc(N2CC(C(=O)NCc3cccc(C)c3)CC2=O)cc1` (stereo not drawn), the AC50 was 12.6 µM (active).
`N#Cc1c(N)nc2c(c1-c1cccc(O)c1)CCCCCC2`: the AC50 is 8.91 µM (active).
On to `O=C(O)CC[C@@H](C(=O)O)N1C(=O)[C@@H]2[C@@H]3CC[C@H](C3)[C@@H]2C1=O`, for which the activity, negative = inhibition was 12.5% [at 11.4 µM] (inactive).
As for `COCCNC(=O)CCn1c(=O)oc2ccccc21`, the “activity, negative = inhibition” value was 19.3% (inactive).
On the same count and under the same terms, to `CN(C)Cc1ccccc1-c1cncnc1NC1CC1` belongs 8.78% [at 2.29 µM] (inactive); to `COc1ccccc1-c1cncnc1NCc1cccnc1`, 3.29% [at 2.29 µM] (inactive).
